Source: paper PMC7862700, “An all-to-all approach to the identification of sequence-specific readers for epigenetic DNA modifications on cytosine”

Experiments:
Assay in all cases: DAPPL (digital affinity profiling via proximity ligation, sequencing); 10 mM Tris-HCl pH 7.5, 50 mM NaCl, 1 mM DTT, 4% glycerol, room temperature, 30 min; GST-TFs on glutathione beads, 16-mer random dsDNA library, 0.1% formaldehyde crosslink after washing; high values mean tight binding
Details in all cases: protein: recombinant; tags: N-terminal GST; dsDNA, one strand shown
ERF = biological target: T1, ERF (Homo sapiens, UniProt P50548 1-548)
T1 sequence: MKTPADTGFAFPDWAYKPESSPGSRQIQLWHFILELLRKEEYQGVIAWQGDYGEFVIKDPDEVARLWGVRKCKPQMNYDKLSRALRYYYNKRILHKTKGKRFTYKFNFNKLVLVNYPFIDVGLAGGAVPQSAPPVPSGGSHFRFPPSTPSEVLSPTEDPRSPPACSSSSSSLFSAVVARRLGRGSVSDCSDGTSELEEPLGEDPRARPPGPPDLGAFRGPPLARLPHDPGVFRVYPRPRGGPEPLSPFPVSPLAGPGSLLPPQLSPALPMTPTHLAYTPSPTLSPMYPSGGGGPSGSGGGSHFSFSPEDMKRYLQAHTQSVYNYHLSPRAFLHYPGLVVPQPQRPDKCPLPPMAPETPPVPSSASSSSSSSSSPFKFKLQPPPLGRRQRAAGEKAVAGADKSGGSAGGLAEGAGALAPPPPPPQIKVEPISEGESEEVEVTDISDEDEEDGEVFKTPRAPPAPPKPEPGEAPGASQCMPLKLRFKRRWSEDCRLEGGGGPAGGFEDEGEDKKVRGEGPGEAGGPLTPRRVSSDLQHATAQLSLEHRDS
Procedure, shortened: (§1)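 Human transcription factors carrying a GST fusion were produced in yeast, bound to glutathione beads, tagged with DNA barcodes and pooled together with a tag-only sample. Each pool was held with 200 nmole of a random double-stranded 16-mer DNA library in Tris/NaCl/DTT/glycerol buffer for 30 min at room temperature, then washed, crosslinked in 0.1% formaldehyde, proximity-ligated with BsaI/T4 ligase (1 h, 37 °C), PCR-amplified and sequenced on an Illumina NextSeq500. Binding signal is the read frequency of each hexamer for a given factor divided by its frequency in the tag-only sample.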

ETV3L = biological target: T2, ETV3L (Homo sapiens, UniProt Q6ZN32 1-361)
T2 sequence: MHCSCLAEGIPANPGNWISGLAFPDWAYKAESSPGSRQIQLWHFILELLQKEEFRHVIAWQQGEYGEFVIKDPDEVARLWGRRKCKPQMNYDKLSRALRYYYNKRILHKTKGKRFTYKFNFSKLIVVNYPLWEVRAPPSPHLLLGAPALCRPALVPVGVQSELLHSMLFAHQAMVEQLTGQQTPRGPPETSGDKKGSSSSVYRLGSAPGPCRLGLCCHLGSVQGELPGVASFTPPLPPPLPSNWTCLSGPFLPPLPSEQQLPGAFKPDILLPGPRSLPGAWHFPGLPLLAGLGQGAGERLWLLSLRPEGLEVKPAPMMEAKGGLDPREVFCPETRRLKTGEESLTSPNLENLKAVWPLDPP
Procedure, shortened: as §1

ETS2 = biological target: T3, ETS2 (Homo sapiens, UniProt P15036 1-469)
T3 sequence: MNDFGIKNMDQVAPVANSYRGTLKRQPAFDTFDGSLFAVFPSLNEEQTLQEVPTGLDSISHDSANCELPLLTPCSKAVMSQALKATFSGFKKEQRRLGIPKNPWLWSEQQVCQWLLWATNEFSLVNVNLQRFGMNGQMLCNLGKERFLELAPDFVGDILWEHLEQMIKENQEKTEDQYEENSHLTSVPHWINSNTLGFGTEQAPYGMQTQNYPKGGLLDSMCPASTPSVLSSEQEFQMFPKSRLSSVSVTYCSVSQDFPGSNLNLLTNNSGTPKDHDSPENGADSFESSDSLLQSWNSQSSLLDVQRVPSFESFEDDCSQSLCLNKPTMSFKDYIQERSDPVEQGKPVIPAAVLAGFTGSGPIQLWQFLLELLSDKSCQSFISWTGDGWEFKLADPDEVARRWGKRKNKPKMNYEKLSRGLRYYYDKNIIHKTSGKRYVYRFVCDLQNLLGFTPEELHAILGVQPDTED
Procedure, shortened: as §1

SPDEF = biological target: T4, SPDEF (Homo sapiens, UniProt O95238 1-335)
T4 sequence: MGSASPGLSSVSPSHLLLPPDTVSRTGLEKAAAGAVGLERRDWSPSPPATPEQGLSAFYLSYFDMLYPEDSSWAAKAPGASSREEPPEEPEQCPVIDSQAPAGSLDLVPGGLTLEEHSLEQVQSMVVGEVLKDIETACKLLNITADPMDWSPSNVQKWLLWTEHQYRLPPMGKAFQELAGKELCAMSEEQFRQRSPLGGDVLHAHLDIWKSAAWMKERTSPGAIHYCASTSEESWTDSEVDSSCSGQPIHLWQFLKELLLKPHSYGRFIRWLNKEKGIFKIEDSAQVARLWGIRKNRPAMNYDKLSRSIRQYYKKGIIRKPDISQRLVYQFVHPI
Procedure, shortened: as §1

ETV7 = biological target: T5, ETV7 (Homo sapiens, UniProt Q9Y603 1-341)
T5 sequence: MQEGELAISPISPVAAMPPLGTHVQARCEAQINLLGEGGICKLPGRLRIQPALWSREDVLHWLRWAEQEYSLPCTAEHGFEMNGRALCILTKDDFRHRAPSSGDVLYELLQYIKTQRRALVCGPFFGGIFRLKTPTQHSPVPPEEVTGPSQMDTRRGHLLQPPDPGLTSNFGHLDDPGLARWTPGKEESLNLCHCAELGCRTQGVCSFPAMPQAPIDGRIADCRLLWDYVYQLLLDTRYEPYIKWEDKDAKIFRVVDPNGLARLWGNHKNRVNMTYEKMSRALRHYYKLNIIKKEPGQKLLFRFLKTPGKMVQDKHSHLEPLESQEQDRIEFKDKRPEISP
Procedure, shortened: as §1

ELF5 = biological target: T6, ELF5 (Homo sapiens, UniProt Q9UKW6-2 1-255)
T6 sequence: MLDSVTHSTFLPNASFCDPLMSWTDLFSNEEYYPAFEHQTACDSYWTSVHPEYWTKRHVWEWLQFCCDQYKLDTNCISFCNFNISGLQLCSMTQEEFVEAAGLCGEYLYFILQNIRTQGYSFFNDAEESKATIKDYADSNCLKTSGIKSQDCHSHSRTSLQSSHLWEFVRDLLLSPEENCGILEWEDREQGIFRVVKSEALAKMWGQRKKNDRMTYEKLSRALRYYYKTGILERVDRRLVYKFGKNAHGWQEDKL
Procedure, shortened: as §1

ETV3 = biological target: T7, ETV3 (Homo sapiens, UniProt P41162-2 1-143)
T7 sequence: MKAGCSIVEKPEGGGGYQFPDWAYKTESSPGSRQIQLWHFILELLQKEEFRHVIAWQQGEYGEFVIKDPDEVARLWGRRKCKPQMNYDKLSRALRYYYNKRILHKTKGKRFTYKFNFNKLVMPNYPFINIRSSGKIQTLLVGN
Procedure, shortened: as §1

ETV6 = ETV6 (Homo sapiens, UniProt P41212 1-452)
ETV6, sequence (P41212 whole entry): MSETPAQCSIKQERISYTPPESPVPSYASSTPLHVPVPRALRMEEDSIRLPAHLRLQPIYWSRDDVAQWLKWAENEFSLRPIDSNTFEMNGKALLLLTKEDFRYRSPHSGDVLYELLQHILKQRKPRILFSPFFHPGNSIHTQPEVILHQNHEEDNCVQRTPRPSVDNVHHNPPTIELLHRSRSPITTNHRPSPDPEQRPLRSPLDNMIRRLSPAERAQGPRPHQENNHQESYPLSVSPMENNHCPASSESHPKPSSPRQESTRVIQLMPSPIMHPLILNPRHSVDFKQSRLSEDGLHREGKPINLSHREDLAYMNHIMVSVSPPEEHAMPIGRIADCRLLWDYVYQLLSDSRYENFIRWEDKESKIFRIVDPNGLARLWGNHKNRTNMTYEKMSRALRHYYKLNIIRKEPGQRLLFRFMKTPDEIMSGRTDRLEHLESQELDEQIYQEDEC
Procedure, shortened: as §1

Sequence: ACATTG
- binding signal (ERF): 1.26 fold enrichment (6-mer frequency, TF over GST control)
- binding signal (ETV3L): 1.18 fold enrichment (6-mer frequency, TF over GST control)
- binding signal (ETS2): 1.17 fold enrichment (6-mer frequency, TF over GST control)
- binding signal (SPDEF): 1.12 fold enrichment (6-mer frequency, TF over GST control)
- binding signal (ETV7): 1.2 fold enrichment (6-mer frequency, TF over GST control)
- binding signal (ELF5): 1.07 fold enrichment (6-mer frequency, TF over GST control)
- binding signal (ETV3): 1.1 fold enrichment (6-mer frequency, TF over GST control)
- binding signal (ETV6): 1.21 fold enrichment (6-mer frequency, TF over GST control)

Sequence: TCCCTG
- binding signal (ERF): 1.29 fold enrichment (6-mer frequency, TF over GST control)
- binding signal (ETV3L): 1.28 fold enrichment (6-mer frequency, TF over GST control)
- binding signal (ETS2): 1.21 fold enrichment (6-mer frequency, TF over GST control)
- binding signal (SPDEF): 1.19 fold enrichment (6-mer frequency, TF over GST control)
- binding signal (ETV7): 1.23 fold enrichment (6-mer frequency, TF over GST control)
- binding signal (ELF5): 1.38 fold enrichment (6-mer frequency, TF over GST control)
- binding signal (ETV3): 1.26 fold enrichment (6-mer frequency, TF over GST control)
- binding signal (ETV6): 1.31 fold enrichment (6-mer frequency, TF over GST control)

Sequence: CGTTAT
- binding signal (ERF): 1.17 fold enrichment (6-mer frequency, TF over GST control)
- binding signal (ETV3L): 1.2 fold enrichment (6-mer frequency, TF over GST control)
- binding signal (ETS2): 1.15 fold enrichment (6-mer frequency, TF over GST control)
- binding signal (SPDEF): 1.08 fold enrichment (6-mer frequency, TF over GST control)
- binding signal (ETV7): 1.21 fold enrichment (6-mer frequency, TF over GST control)
- binding signal (ELF5): 1.05 fold enrichment (6-mer frequency, TF over GST control)
- binding signal (ETV3): 1.18 fold enrichment (6-mer frequency, TF over GST control)
- binding signal (ETV6): 1.09 fold enrichment (6-mer frequency, TF over GST control)

Sequence: ATAATT
- binding signal (ERF): 1.33 fold enrichment (6-mer frequency, TF over GST control)
- binding signal (ETV3L): 1.4 fold enrichment (6-mer frequency, TF over GST control)
- binding signal (ETS2): 1.31 fold enrichment (6-mer frequency, TF over GST control)
- binding signal (SPDEF): 1.23 fold enrichment (6-mer frequency, TF over GST control)
- binding signal (ETV7): 1.31 fold enrichment (6-mer frequency, TF over GST control)
- binding signal (ELF5): 1.31 fold enrichment (6-mer frequency, TF over GST control)
- binding signal (ETV3): 1.32 fold enrichment (6-mer frequency, TF over GST control)
- binding signal (ETV6): 1.45 fold enrichment (6-mer frequency, TF over GST control)

Sequence: TCAAAG
- binding signal (ERF): 1.08 fold enrichment (6-mer frequency, TF over GST control)
- binding signal (ETV3L): 1.12 fold enrichment (6-mer frequency, TF over GST control)
- binding signal (ETS2): 1.12 fold enrichment (6-mer frequency, TF over GST control)
- binding signal (SPDEF): 1.01 fold enrichment (6-mer frequency, TF over GST control)
- binding signal (ETV7): 1.1 fold enrichment (6-mer frequency, TF over GST control)
- binding signal (ELF5): 1.04 fold enrichment (6-mer frequency, TF over GST control)
- binding signal (ETV3): 1.07 fold enrichment (6-mer frequency, TF over GST control)
- binding signal (ETV6): 1.09 fold enrichment (6-mer frequency, TF over GST control)

Sequence: TGCATA
- binding signal (ERF): 1.09 fold enrichment (6-mer frequency, TF over GST control)
- binding signal (ETV3L): 1.23 fold enrichment (6-mer frequency, TF over GST control)
- binding signal (ETS2): 1.17 fold enrichment (6-mer frequency, TF over GST control)
- binding signal (SPDEF): 1.18 fold enrichment (6-mer frequency, TF over GST control)
- binding signal (ETV7): 1.23 fold enrichment (6-mer frequency, TF over GST control)
- binding signal (ELF5): 1.06 fold enrichment (6-mer frequency, TF over GST control)
- binding signal (ETV3): 1.11 fold enrichment (6-mer frequency, TF over GST control)
- binding signal (ETV6): 1.05 fold enrichment (6-mer frequency, TF over GST control)

Sequence: ACCTTG
- binding signal (ERF): 1.31 fold enrichment (6-mer frequency, TF over GST control)
- binding signal (ETV3L): 1.23 fold enrichment (6-mer frequency, TF over GST control)
- binding signal (ETS2): 1.27 fold enrichment (6-mer frequency, TF over GST control)
- binding signal (SPDEF): 1.27 fold enrichment (6-mer frequency, TF over GST control)
- binding signal (ETV7): 1.22 fold enrichment (6-mer frequency, TF over GST control)
- binding signal (ELF5): 1.11 fold enrichment (6-mer frequency, TF over GST control)
- binding signal (ETV3): 1.25 fold enrichment (6-mer frequency, TF over GST control)
- binding signal (ETV6): 1.17 fold enrichment (6-mer frequency, TF over GST control)
